Bioassay records: PubChem, National Center for Advancing Translational Sciences (NCATS)
JMJD2A Tudor inh: inhibitors of human JMJD2A Tudor domain; O75164; AlphaScreen JMJD2A-Tudor / H3K4me3 peptide binding; Potency, µM (highest dose often 114 µM), for inactives: at the top dose activity change, negative = inhibition, usual class: inhibitors; 4.4% of 390,000 active; AID 504339; also: % is scaled to controls: 0 for no effect and ±100 for the full control effect; nearly all actives have a fitted effect of over 50% in size
G9a inh: G9a (human) methyltransferase inhibition; G9a H3K9 monomethylation, AlphaScreen, 2 h; Potency, µM (top dose mostly 102 µM), inactives show at the top dose activity, negative = inhibition, usual class: inhibitors; 8.8% of 350,000 active; AID 504332; also: % is scaled to controls: 0 for no effect and ±100 for the full control effect; nearly all actives have a fitted effect of over 75% in size
Target sequence (Q96KQ7 913-1193 limits assumed): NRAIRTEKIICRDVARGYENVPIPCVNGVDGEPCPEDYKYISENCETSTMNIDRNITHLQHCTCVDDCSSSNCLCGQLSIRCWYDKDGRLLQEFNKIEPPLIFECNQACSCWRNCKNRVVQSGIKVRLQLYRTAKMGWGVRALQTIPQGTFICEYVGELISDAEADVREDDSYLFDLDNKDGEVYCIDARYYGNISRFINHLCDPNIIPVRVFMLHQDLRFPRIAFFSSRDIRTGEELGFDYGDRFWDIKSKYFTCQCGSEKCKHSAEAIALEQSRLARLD
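AlphaScreen read-out: biotin-H3K9 peptide (500 nM) methylation by 20 nM enzyme with 20 uM SAM, 2 h at room temperature after 15 min compound preincubation; anti-monomethyl H3K9 antibody plus donor/acceptor beads, 10 min dark.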
Sfp PPTase inh: inhibitors of Bacillus subtilis Sfp phosphopantetheinyl transferase; AID 1490; Potency, µM, inactives show largest response in the series, negative = inhibition, usual class: inhibitors; Biochemical Sfp PPTase activity, qHTS; 3.5% of 310,000 active;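 also: the enzyme is Sfp with the accession as filed and its product quenches rhodamine fluorescence; 0% = enzyme reaction without inhibitor and -100% = no enzyme wells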
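Fluorescence-quenching assay with 15 nM Sfp, 5 uM rhodamine-CoA and 12.5 uM BHQ-2-labelled ybbR peptide in pH 7.6 Hepes/MgCl2 buffer. Enzyme was pre-incubated with compound for 15 min at room temperature. Rate was taken from the 30-min fluorescence change (525/598 nm).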
BAZ2B block: inhibitors of human BAZ2B bromodomain. Q9UIF8. 4.4% of 360,000 active. AlphaScreen BAZ2B-H3K14Ac peptide displacement. Potency, µM (series often up to 114 µM), inactives show at the highest dose activity change, negative = inhibition, hits mostly inhibitors; also: % is scaled to controls: 0 for no effect and ±100 for the full control effect; nearly all actives have a fitted effect of over 60% in size
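BAZ2B 50 nM plus b-H3(5-23)K14Ac 50 nM, PBS pH 7.4/0.01% Tween-20, 30 min RT; compound added (max 110 uM), 30 min RT; streptavidin donor/Ni-chelate acceptor beads 10 ug/mL final, 20 min dark; AlphaScreen read.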
HP1b binding inh: HP1-beta chromodomain-methylated histone interaction inhibition | Potency, µM (titrated, usually from 114 µM), inactives show at the top dose activity change, negative = inhibition, most hits filed as inhibitors | AlphaScreen HP1-beta / biotin-H3K9me3 peptide binding | P83916 | 0.56% of 390,000 active | AID 540317; also: nearly all actives have a fitted effect of over 70% in size
Target sequence (P83916 whole entry, looked up): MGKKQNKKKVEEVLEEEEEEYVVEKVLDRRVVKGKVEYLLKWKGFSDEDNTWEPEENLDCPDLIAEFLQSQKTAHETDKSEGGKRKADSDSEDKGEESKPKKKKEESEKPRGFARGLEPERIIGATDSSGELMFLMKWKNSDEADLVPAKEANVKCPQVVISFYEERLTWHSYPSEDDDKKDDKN
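HP1-beta protein (50 nM final) preincubated 30 min at room temperature with biotinylated H3(1-18)K9me3 peptide (50 nM) in PBS pH 7.4, 0.01% Tween-20, then compound added for 30 min. AlphaScreen streptavidin donor/nickel chelate acceptor beads (10 ug/mL final), 30 min dark, luminescence read.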
* hit, by the source's call; ? = inconclusive; . = not tested or not shown; [ ] = remark or other dose. Rows were chosen to be rich in hits. Some 12% of all compounds tested hit in one or more screens of this group. Calls follow the shape of the dose curve; as a rule, active = well fitted curve in the direction sought with a large enough effect; inconclusive = small, poorly fitted or top-dose-only effect, or another doubt; inactive = no such curve, though single readings can be large; an effect the other way counts as inactive or inconclusive. Potency is read from the fitted curve at half-maximal effect.

SMILES	JMJD2A Tudor inh	G9a inh	Sfp PPTase inh	BAZ2B block	HP1b binding inh
N#Cc1ccccc1Sc1ccccc1C(=O)OCC(=O)NC1CCS(=O)(=O)C1 (centres undefined)	-11.7%[57.1 µM]	1.2%[59 µM]	-2.7%	11.1%	59.8%
Cc1c(NS(=O)(=O)c2ccccc2)cc(Cl)c(O)c1C	89.1µM*	?	?	-9.0%	?
O=C(c1ccc2c(c1)N(Cc1ccccc1Cl)C(=O)c1ccccc1S2)N1CCCC1	-22.8%	-25.7%[59 µM]	.	-16.6%	9.9%
Cc1cc(C)c2[nH]c(C(=O)Nc3ccc4c(c3)OCO4)cc2c1	56.2µM*	17.8µM*	-21.8%	50.1µM*	-19.9%
COc1ccc(N2CCN(C(CNC(=O)CC(C)C)c3ccc4c(c3)OCO4)CC2)cc1 (centres undefined)	?	11.2µM*	.	-24.1%	3.4%[57 µM]
CN(C)S(=O)(=O)c1cccc(NC(=S)N/N=C/c2ccc(O)c(O)c2O)c1	20µM*	3.16µM*	3.16µM*	4.47µM*	?
COc1ccc(C(=O)c2cc3ccc(O)cc3oc2=O)cc1	-15.3%	-1.0%	5.2%	1.3%	14.2%
Cc1cc(C)n(CC(=O)NC2CCCN(Cc3ccc(Cl)cc3)C2)n1 (centres undefined)	-18.8%	-6.6%[0.501 µM]	7.0%	-5.0%	62.5%
Clc1ccc(CSc2nnc([C@@H]3CCCN3)o2)cc1Cl	-16.2%	?	15.9%	?	61.2%
CC(=O)c1cccc(NS(=O)(=O)c2ccc(N/C=C\C(=O)c3ccc(F)cc3)cc2)c1	-25.3%	?	2.0%	-29.1%[57.1 µM]	-2.2%
Cc1ccc(S(=O)(=O)c2nc(Nc3ccccc3C#N)sc2Cl)cc1	11.2%	7.94µM*	-0.7%	-5.0%	41.1%
Cc1ccnc(NC(=O)c2cccc(S(=O)(=O)Nc3ccc(C)cc3C)c2)c1	-24.1%	.	.	.	0.8%
CCOc1ccccc1N(C)C(=O)c1sc2nc3n(c(=O)c2c1C)CCCC3	-21.1%	?	.	50.1µM*	97.3%
CN(C)c1ccc(C(=S)Nc2ccccc2)cc1	-19.7%	-2.5%	-12.5%	?	0.7%
O=C(CN1CCc2[nH]c3ccccc3c2C1)N1CCCCC1	-19.0%	15.9%[12.7 µM]	5.8%	-33.6%	11.2%
COc1ccc(N2CCN(C(CNC(C)=O)c3ccc4c(c3)OCO4)CC2)cc1 (centres undefined)	-29.7%	10.8%	5.3%	-16.7%[57.1 µM]	1.8%
Cc1nnc2ccc(-c3cccc(NS(=O)(=O)c4ccccc4Cl)c3)nn12	-6.8%	?	.	5.1%	20.8%
Cc1[nH]c2ccccc2c1/C=N/Nc1cccc(C(=O)O)c1	?	3.98µM*	-0.4%	?	-14.8%
O=S(=O)(NCC1CCCO1)c1cnc(Cl)c(Br)c1 (centres undefined)	-10.1%	-2.8%[59 µM]	24.4%	6.8%	22.2%
O=C(CCCOc1ccc(Cl)cc1Cl)NCCc1nnc2ccccn12	0.7%	.	1.3%	-13.2%	40.8%
CCC(C(=O)Nc1sc(C(N)=O)c(C)c1C(=O)OC)c1ccccc1 (centres undefined)	-10.1%	?	-3.7%	-22.3%	17.4%
Cc1ccc(NC(=O)CSc2nnc(-c3ccccn3)n2N)cc1F	-8.3%	-1.4%	2.0%	-19.2%	13.3%
COc1ccc(NS(=O)(=O)c2ccc(C(=O)N3CCN(c4ccc(F)cc4)CC3)cc2)cc1	-28.8%	.	.	.	21.8%
CCCCCCn1c(SCC(=O)OC)nc2c1c(=O)[nH]c(=O)n2C	?	1.58µM*	15.8µM*	-0.7%	?
CCCCCSc1nc2sc3c(c2c(=O)n1-c1ccc(OC)cc1)CCN(C(C)=O)C3	?	11.2µM*	.	-37.8%	-17.8%
Cn1cccc1/C=N/NC(=O)c1cccc(OC(F)(F)C(F)F)c1	79.4µM*	?	1.1%	?	?
COC(=O)CNC(=O)CCC(=O)N1CCN(C(c2ccccc2)c2ccccc2)CC1	-4.0%	1.4%	11.8%	-16.9%	50.1%
CC1CCN(C(c2ccc(N(C)C)cc2)c2nnnn2Cc2ccccc2)CC1 (centres undefined)	50.1µM*	15.8µM*	10.1%	17.8µM*	?
